The record followed here is PubChem BioAssay (EPA / NIEHS).

Activity calls are given as the source filed them. The calls were made as follows: active = hit-call score of the fitted dose curve at least 0.9, where 1 is the maximum; inactive = score below 0.9.

Read-out in assay [1]: Vascular cell adhesion molecule 1 (VCAM1), VCAM1 (gene 7412)
Briefly: BSK_4H_VCAM1: BioMAP Diversity Plus: 4H Assay for Vascular cell adhesion molecule 1 (VCAM1) Biomarker Activity (AID 2283033).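 As to outcome: cell-surface VCAM-1 protein measured by ELISA.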 Conditions: primary human endothelial cells (HUVEC); actives raise or lower the signal. The procedure, abridged:
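ELISA read-out of VCAM-1 on human umbilical vein endothelium 24 hours after chemical dosing; gain or loss of signal was fitted relative to DMSO, with sulforhodamine B staining of parallel cultures flagging overt cytotoxicity.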

Read-out in assay [2]: Interferon-gamma inducible Protein 10 (IP10), CXCL10 (gene 3627)
Nature of the assay: BSK_BE3C_IP10: BioMAP Diversity Plus: BE3C Assay for Interferon-gamma inducible Protein 10 (IP10) Biomarker Activity (AID 2283034). As to conditions: primary human bronchial epithelial cells; actives raise or lower the signal. The procedure, abridged:
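Chemical is dosed onto human lung bronchial epithelial primary cells, cultures are incubated 24 h, and IP-10 is then quantified by ELISA. Gain or loss of signal is fitted in both directions relative to DMSO.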

Read-out in assay [3]: Monokine induced gamma interferon (MIG), CXCL9 (gene 4283)
Briefly: BSK_BE3C_MIG: BioMAP Diversity Plus: BE3C Assay for Monokine induced gamma interferon (MIG) Biomarker Activity (AID 2283035). Conditions: primary human bronchial epithelial cells; actives raise or lower the signal. The method, boiled down: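 Primary human bronchial epithelial cells treated for 24 h; MIG levels measured by ELISA, fitted bidirectionally versus DMSO. Parallel SRB total-protein staining assessed cytotoxicity.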

Read-out in assay [4]: Transforming growth factor beta 1 (TGFb1), TGFB1 (gene 7040)
Nature of the assay: BSK_BE3C_TGFb1: BioMAP Diversity Plus: BE3C Assay for Transforming growth factor beta 1 (TGFb1) Biomarker Activity (AID 2283036;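 as to outcome: TGF-b1 protein level measured by ELISA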). As to conditions: primary human bronchial epithelial cells; actives raise or lower the signal. The method, boiled down: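 Primary human lung bronchial epithelial cells; compound exposure 24 h; TGF-b1 by ELISA; bidirectional fit, DMSO baseline. Parallel SRB total-protein staining for cytotoxicity.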

Read-out in assay [5]: Plasminogen activator inhibitor-1 (PAI1), SERPINE1 (gene 5054)
Briefly: BSK_BE3C_PAI1: BioMAP Diversity Plus: BE3C Assay for Plasminogen activator inhibitor-1 (PAI1) Biomarker Activity (AID 2283037). As to conditions: primary human bronchial epithelial cells; actives raise or lower the signal. The procedure, abridged: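 Primary human lung bronchial epithelial cells; chemical dosing; 24 h; PAI-1 measured by ELISA; bidirectional fit referenced to DMSO as negative control.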

Read-out in assay [6]: urokinase plasminogen activator (uPA), PLAU (gene 5328)
Briefly: BSK_BE3C_uPA: BioMAP Diversity Plus: BE3C Assay for urokinase plasminogen activator (uPA) Biomarker Activity (AID 2283038).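 As to outcome: uPA protein level quantified by ELISA in cell cultures; uPA read one day after compound addition.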 Conditions: primary human bronchial epithelial cells; actives raise or lower the signal. The procedure, abridged: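 Human primary bronchial epithelial cells were exposed to chemical for 24 h, then uPA levels were measured by ELISA. Responses were fitted bidirectionally against DMSO as negative control and baseline. Parallel SRB staining of total protein gauged overt cytotoxicity.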

Read-out in assay [7]: Urokinase-type plasminogen activator receptor (uPAR), PLAUR (gene 5329)
Briefly: BSK_BE3C_uPAR: BioMAP Diversity Plus: BE3C Assay for Urokinase-type plasminogen activator receptor (uPAR) Biomarker Activity (AID 2283039).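 As to outcome: cells exposed to compound for one day before measurement.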 Conditions: primary human bronchial epithelial cells; actives raise or lower the signal. The method, boiled down:
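Human bronchial epithelial primary cells; chemical exposure 24 h; uPAR by ELISA; bidirectional fit vs DMSO control.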

Read-out in assay [8]: Interleukin-6 (IL6), IL6 (gene 3569)
Briefly: BSK_CASM3C_IL6: BioMAP Diversity Plus: CASM3C Assay for Interleukin-6 (IL6) Biomarker Activity for (AID 2283040). As to conditions: primary human coronary artery smooth muscle cells; actives raise or lower the signal.

Read-out in assay [9]: Tissue plasminogen activator (tPA), PLAT (gene 5327)
Nature of the assay: BSK_BE3C_tPA: BioMAP Diversity Plus: BE3C Assay for Tissue plasminogen activator (tPA) Biomarker Activity (AID 2283041).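 As to outcome: tPA level quantified by ELISA one day after compound addition.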 As to conditions: primary human bronchial epithelial cells; actives raise or lower the signal. The method, boiled down: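 Primary human lung bronchial epithelial cultures receive test chemical; after 24 h, tPA is quantified by ELISA, and gain or loss of signal is fitted bidirectionally relative to DMSO baseline.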

Read-out in assay [10]: Interleukin-8 (IL8), CXCL8 (gene 3576)
Nature of the assay: BSK_CASM3C_IL8: BioMAP Diversity Plus: CASM3C Assay for Interleukin-8 (IL8) Biomarker Activity (AID 2283042).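 Also: IL-8 protein level quantified by ELISA.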 Conditions: primary human coronary artery smooth muscle cells; actives raise or lower the signal.

As usually defined, the AC50 is the concentration giving half of the maximal activity seen. Regarding `NC(=O)c1nc(-c2cccc(-c3cc(F)ccc3OCC(F)(F)C(F)(F)F)c2)n[nH]1`, the AC50 in assay [1] is 38.2 µM (active); in assay [2], 35.9 µM (active); in assay [3], 37.5 µM (active); in assay [4], 33 µM (active); in assay [5], 35.1 µM (active); in assay [6], 37.7 µM (active). For the same compound, the values for the AC50 in assay [7] and in assay [9] were 35.3 µM (active) and 27.5 µM (active), respectively. Also, the outcome in assay [8] and in [10] was inactive.
On to `COCC(C)OCC(C)OCC(C)O` (stereo unspecified), for which the result in [1], in assay [2], in assay [3], in assay [4], in assay [5] and in assay [6] was inactive. Also, the outcome in assay [7], in [8], in [9] and in assay [10] was inactive.
Turning to `O=C1c2ccccc2C(=O)N1CCc1noc(-c2ccc(CN3CCCCCC3)s2)n1`, the outcome in assay [1], in assay [2], in [3], in [4], in [6] and in [7] was inactive. For the same compound, the outcome in assay [8], in [9] and in [10] was inactive.
As for `CC(C)(c1cc(Br)c(O)c(Br)c1)c1cc(Br)c(O)c(Br)c1`, the AC50 in assay [1] is 29.6 µM (active); in assay [2], 6.45 µM (active); in assay [3] it was 9.16 µM (active); in assay [4] it was 5.15 µM (active); in assay [6] it was 9.34 µM (active); in assay [7], 9.25 µM (active). In addition, the AC50 in [9] was 3.37 µM (active). For the same compound, the result in assay [8] and in assay [10] was inactive.
`CCCCCc1ccc(N)cc1`: the outcome in assay [1], in [2], in assay [3], in [4], in assay [6] and in assay [8] was inactive. The result in assay [9] and in [10] was inactive. The AC50 in [7] is 5.56 µM (active).
As to `Cc1ccc2oc(CN(Cc3ccccc3)C(=O)Nc3c(F)cc(F)cc3F)c(-c3ccc(Cl)cc3)c2c1`, the outcome in assay [1], in [2], in assay [3], in assay [4], in [6] and in [7] was inactive. Besides, the result in assay [8], in assay [9] and in assay [10] was inactive.
Regarding `CC1(C)NC(=O)N(c2ccc([N+](=O)[O-])c(C(F)(F)F)c2)C1=O`, the outcome in assay [1], in assay [2], in [3], in [4], in [6] and in assay [7] was inactive. The outcome in assay [8], in assay [9] and in assay [10] was inactive.
For `c1ccc(C[n+]2cccc3ccccc32)cc1`, the outcome in assay [1], in assay [3], in [4], in assay [6], in assay [7] and in assay [8] was inactive. Besides, the outcome in [9] and in [10] was inactive. Also, the AC50 in assay [2] is 30.2 µM (active).
For the compound `Cc1occc1C(=O)Nc1ccc(C(=O)N2CCC(F)(F)/C(=C\C(=O)N3CCC(N4CCCCC4)CC3)c3ccccc32)cc1`, the AC50 in [1] is 9.44 µM (active). The result in assay [2], in assay [3], in [6], in assay [7], in assay [8] and in assay [9] was inactive. Moreover, in assay [10], the outcome was inactive.
In the case of `CCCCOC(=O)CC(CC(=O)OCCCC)(OC(C)=O)C(=O)OCCCC`, the result in [1], in [2], in assay [3], in [4], in [6] and in [7] was inactive. Moreover, the outcome in assay [8], in assay [9] and in assay [10] was inactive.
As for `CCOC(=O)O[C@H](C)OC(=O)c1ccc2c(c1)cc(C(=O)NC1CCN(C(C)C)CC1)n2Cc1cc(-c2ccc(Cl)s2)on1`, the AC50 in [1] was 5.44 µM (active); in assay [2], 11.5 µM (active); in assay [3] it was 14.4 µM (active); in assay [4], 11.8 µM (active); in assay [6], 9.63 µM (active); in [7], 9.89 µM (active). Besides, the AC50 in assay [8] is 9.24 µM (active); in assay [9] it was 9.95 µM (active); in assay [10], 8.81 µM (active).
Regarding `CC1=CC(=O)/C(=C(/C)O)C(=O)O1`, the result in [1], in [2], in assay [3], in [4], in assay [6] and in assay [7] was inactive. Further, the outcome in assay [8], in assay [9] and in assay [10] was inactive.
Take `CCCCOC(=O)c1ccc(O)cc1`: the result in [1], in assay [2], in assay [3], in [4], in assay [6] and in [7] was inactive. Further, the outcome in assay [8], in assay [9] and in assay [10] was inactive.
As for `O=CCCCC=O`, the half-maximal activity concentration (AC50) in assay [1] is 31.5 µM (active). Besides, the result in assay [2], in assay [3], in assay [4], in assay [6], in assay [7] and in assay [8] was inactive. Also, the result in [9] and in assay [10] was inactive.
With `Cc1oc2c(NC(=O)c3c(Cl)cccc3Cl)cccc2c1C(C)(C)O`, the outcome in [1], in [2], in assay [3], in [4], in assay [6] and in [7] was inactive. Moreover, in assay [10], the result was inactive. The AC50 in [8] was 33.2 µM (active); in assay [9] it was 15.1 µM (active).
`CN1C(=O)N(c2ccccc2Br)Cc2cnc(Nc3ccc4c(c3)OCC(CO)O4)nc21` (stereo unspecified): the AC50 in [1] was 15.2 µM (active); in assay [2] it was 19.3 µM (active); in assay [3], 34.7 µM (active); in assay [4], 20 µM (active); in assay [6], 5.91 µM (active); in assay [7], 1.23 µM (active). The values for the AC50 in assay [8], in assay [9] and in [10] were 20 µM (active), 4.46 µM (active) and 14.3 µM (active), respectively.
Take `COc1cccc([C@H](O)C2CCN(CCc3ccc(F)cc3)CC2)c1OC`: the AC50 in assay [1] is 12.9 µM (active). The outcome in assay [2], in assay [3], in assay [4], in [6], in assay [7] and in [8] was inactive. Also, the result in assay [9] and in assay [10] was inactive.
For `CCO[Si](CCCNC(N)=O)(OCC)OCC`, the result in assay [1], in assay [2], in [3], in [4], in assay [6] and in [7] was inactive. Moreover, the result in assay [8], in [9] and in assay [10] was inactive.
For `O=C=NCCCCCCN=C=O`, the outcome in assay [1], in assay [2], in assay [3], in assay [4], in [6] and in [7] was inactive. Also, the outcome in assay [8], in assay [9] and in [10] was inactive.
In the case of `CCN(CC)C(=O)c1cc(S(=O)(=O)Cc2ccccc2)c(N2CCC(c3ccccc3)CC2)cc1N(CC)CCN(C)C`, the AC50 in [1] is 18.3 µM (active); in assay [2], 10.9 µM (active); in assay [3], 12.6 µM (active); in assay [4] it was 9.99 µM (active); in assay [6], 10.3 µM (active); in assay [7], 10.4 µM (active). Moreover, the AC50 in assay [8] is 0.7 µM (active); in assay [9], 6.65 µM (active); in [10], 24.8 µM (active).
